Test results reported in ChEMBL document CHEMBL3988442, “University of Dundee, Small-Polar-MMV Screening Library” (2021).
The whole screen tested about 48,000 compounds, of which about 13,000 (27%) showed an effect of 50% or more. This is one part of the list.

test system: Wolbachia pipientis; assay: Anti-Wolbachia Cell-Based Screen; type: functional; parameters: scale not given: in the data most compounds retested in dose-response had high values; conditions: 5 µM

| Structure (SMILES) | Percent Effect [%] |
| --- | --- |
| NC(=O)N1CCc2cc(C(=O)O)c(-c3ccsc3)nc2CC1.O=C(O)C(F)(F)F | -21.16 |
| CC(C(N)=O)N1CCc2onc(-c3cccc(F)c3)c2C1 (configuration not stated) | 31.58 |
| Cc1cccc2[nH]c(C3CCCN(Cc4ccc(CO)o4)C3)nc12 (configuration not stated) | -5.911 |
| Cn1cc(N2CC3(CCN(CC4CC4)C3)CC2=O)cn1.O=C(O)C(F)(F)F (configuration not stated) | 3.9 |
| COCC1c2nnn(C)c2CCN1C(=O)CCc1cccc(OC)c1 (configuration not stated) | 104.7 |
| O=C(O)C(F)(F)F.O=C(O)C(F)(F)F.c1cncc(N2CCCn3nnc(CN4CCCCC4)c3C2)c1 | 109.4 |
| Cc1cc(CNc2cccc(C(=O)N(C)c3ccccc3)c2)no1 | 2.006 |
| Cc1nc(S(=O)(=O)CCn2cccn2)n(CC2CCCO2)c1C (configuration not stated) | -14.31 |
| COc1ccc(CC(=O)N2CCCCC2Cn2cccn2)cc1 (configuration not stated) | 136.1 |
| CCOc1ccc(NC2CCN(CC(F)(F)F)C2=O)cc1C (configuration not stated) | -0.2214 |
| Cc1nc(CN2CCCN(C(=O)c3cccn3C)CC2)cs1 | -4.038 |
| N#Cc1ccc(CNCC(C(=O)N2CCOCC2)c2ccccc2)cc1 (configuration not stated) | -11.01 |
| CN(Cc1cccc(F)c1)C(=O)CN1CCCC1CCc1ccccc1 (configuration not stated) | -6.226 |
| O=c1c2cnc(N3CCCC3)nc2ccn1-c1cccc(F)c1 | -1.705 |
| O=C(Nc1c(N2CCCC2)cccc1N1CCCC1)c1cnsn1 | -3.532 |
| CCC(CO)N(Cc1ccccn1)C(=O)c1ccc(=O)[nH]c1 (configuration not stated) | 7.999 |
| CCOCC(=O)N1C[C@@H](O)[C@H](N(C)Cc2ccc(OC)cc2)C1 | -9.013 |
| CCCN(Cc1cnn(C)c1)CC1CCCN(S(C)(=O)=O)C1 (configuration not stated) | -6.058 |
| CCOC(=O)[C@]12CCCN(Cc3cccs3)C[C@H]1CN(CC(C)C)C2.O=C(O)C(F)(F)F.O=C(O)C(F)(F)F | 98.32 |
| CN(Cc1ccco1)Cc1cncc2c1CCN(Cc1ccoc1)C2.Cl.Cl.Cl | 96.91 |
| O=C1Nc2ccccc2CNC12CCN(CC1CCCC1)CC2 | 118.7 |
| c1ccc2sc(CN3CCCC3c3noc(C4CC4)n3)nc2c1 (configuration not stated) | 1.502 |

| Structure (SMILES) | Percent Effect [%] |
| --- | --- |
| O=C(c1cccs1)N1CC[C@H]2C[C@@H](c3nnc(C4CC4)o3)O[C@@H]2C1 | 88.85 |
| O=C(N[C@@H]1CCNC[C@H]1O)c1ccc(F)c(Cl)c1 | -18.82 |
| CCNc1ccnc(-c2ccnc3c2ccn3C)n1 | 5.655 |
| c1cnc(NCc2noc3c2CN(c2cnccn2)CC3)nc1 | 99.25 |
| O=S(=O)(Cc1ccc(F)c(Cl)c1)NC(CO)c1ccco1 (configuration not stated) | -13.92 |
| COCCc1noc(CN2CC(n3nc(C)cc3C)C2)n1 | 87.49 |
| Cc1noc(C)c1CN(C)C(=O)c1ccc2c(c1O)OC(C)(C)C2 | -18.28 |
| Brc1cc(CNCc2nnc3n2CCC3)cs1.Cl | -5.919 |
| Cn1cc(CN2CCc3c(COCc4ccncc4)cncc3C2)cn1 | 11 |
| COc1ccc(CN2Cc3nnn(C)c3C(COCCN(C)C)C2)cc1.O=C(O)C(F)(F)F.O=C(O)C(F)(F)F (configuration not stated) | 106.7 |
| O=c1[nH]nc(CNc2cncc(Br)c2)[nH]1 | -1.101 |
| CC(C)(C)c1n[nH]c(C2CN(C(=O)c3ccsc3)CCO2)n1 (configuration not stated) | -3.296 |
| CN(Cc1nnc(C2CC2)n1C)C1CCN(Cc2nccn2C)C1 (configuration not stated) | 117.3 |
| Cc1ccc2nc(CN3CCCCC3CCN3CCOCC3)cn2c1 (configuration not stated) | 98.48 |
| CSCC[C@H](NC(C)=O)C(=O)N(C)Cc1ccc(-n2cccn2)cc1 | -22.5 |
| CCn1c(N)nc2cc(C(=O)N3CCC(N4CCCC4)CC3)cnc21 | -1.571 |
| NC(=O)C1CCCN(S(=O)(=O)c2cnn(-c3ccccc3)c2)C1 (configuration not stated) | 5.842 |
| N#Cc1cccc(CS(=O)(=O)NC(Cc2ccccc2)C(N)=O)c1 (configuration not stated) | -5.324 |
| COc1ccccc1OCC(=O)n1ncc(C#N)c1N | -0.431 |
| Cc1cnc(CN2CCN(c3ccnc(-c4ccccc4)n3)CC2)cn1 | 144.2 |
| CCC(CC)c1cc(CNC(=O)N2CCC(n3cncn3)CC2)on1 | -7.222 |
| COc1cccc2sc(N3CCN(C(=O)c4cc(C)on4)CC3)nc12 | 127.7 |

| Structure (SMILES) | Percent Effect [%] |
| --- | --- |
| COCC1CN(C(=O)CS(C)(=O)=O)Cc2ncn(CC3CC3)c21 (configuration not stated) | 98.19 |
| CN(CCCNC(=O)c1ccccc1OCC(N)=O)CC(F)(F)F | 8.203 |
| CCOC(=O)[C@]12CCCN(Cc3nccs3)C[C@H]1CN(C(C)=O)C2.O=C(O)C(F)(F)F | 10.79 |
| CCN(CC)C(=O)[C@@H]1C[C@@H](N)CN1c1nc(N(C)C)nc(C)c1C | 7.659 |
| Cc1nc(C(=O)N2CCOC(Cc3ccccc3)C2)co1 (configuration not stated) | 119.2 |
| CNC(=O)[C@@H]1CCO[C@@H]2CCN(CCc3ccccc3)C[C@H]21.O=C(O)C(F)(F)F | 100.2 |
| CNC(C(=O)N1CCC(c2nccn2C(C)C)CC1)c1ccccc1 (configuration not stated) | 12.05 |
| Cc1cc(C)n(Cc2cc(C(=O)N3CCCCC3c3nccs3)n[nH]2)n1 (configuration not stated) | 94.44 |
| Cc1ccc(CNC(=O)N2CCOCC2C2CC2)cc1F (configuration not stated) | -8.546 |
| Cn1cnc2c1CCN(Cc1csc(C3CCCC3)n1)C2 | 102.6 |
| N#Cc1cc(F)ccc1Cn1cncn1 | 9.511 |
| O=C(Nc1cccc(C(F)(F)F)c1)N1CCN(CCn2ccnc2)CC1 | 2.864 |
| Cc1csc(CN2CC[C@H]3C[C@H](c4nnc(C)[nH]4)O[C@@H]3C2)n1 | 1.224 |
| C1CCCN(c2nc(C3CC3)ns2)CC1 | 16.93 |
| COc1ncccc1CN1CCc2[nH]nc(C(=O)N3CCCC3C)c2C1.O=C(O)C(F)(F)F.O=C(O)C(F)(F)F (configuration not stated) | 4.676 |
| CC1CCN(Cc2cnc(S(=O)(=O)CC3CC3)n2CC2CCCO2)CC1 (configuration not stated) | 3.735 |
| O=C(O)C(F)(F)F.O=C1CO[C@@H]2CN(C3CCOCC3)C[C@H]2N1Cc1cccc(F)c1 | 2.353 |
| CSc1ccc2c(C)cc(N[C@@H](C)CO)nc2c1 | -9.02 |
| CC(C)(C)c1coc([C@@H]2COCCN2Cc2ncc[nH]2)n1 | -0.9304 |
| O=C(CSCc1ccncc1)NCc1csc(Br)c1 | 146.4 |
| Cc1nccc(CNC(=O)NCCOc2ccc(F)c(F)c2)n1 | -14.18 |
| CN(C)c1cc(CNC(=O)c2ccc(=O)[nH]n2)ccn1 | 0.8371 |

| Structure (SMILES) | Percent Effect [%] |
| --- | --- |
| COCC(O)CNc1cncc(Br)c1 (configuration not stated) | -2.667 |
| O=C1CN(Cc2cc(O)c3cccc(F)c3n2)CCN1C1CCCC1 | -1.558 |
| COc1ccc(CCNC(=O)NC2CC(=O)N(c3ccccc3)C2)cc1 (configuration not stated) | 13.52 |
| Cc1cc(C(C)NC(=O)c2c[nH]c(=O)c(Cl)c2)c(C)o1 (configuration not stated) | -8.782 |
| CN1CCC(NC(=O)Nc2ccc(F)c(-n3cccc3)c2)C1=O (configuration not stated) | 0.2161 |
| O=C(CSC1CCc2ccccc2NC1=O)NCCO (configuration not stated) | -0.2821 |
| Cc1c(CNS(=O)(=O)c2cccc(COC(C)C)c2)cnn1C | -15.21 |
| Fc1cnc(N2CCCn3c(nnc3Cn3cccc3)C2)nc1.O=C(O)C(F)(F)F | 0.8563 |
| CN1CCc2[nH]nc(C(=O)N3CCCC4(CN(C)C(=O)O4)C3)c2C1 (configuration not stated) | 0.3528 |
| CSc1ccc(OCCN2CCNC(=O)CC2)cc1 | 106.2 |
| Cc1nc(-c2ccc(Cl)s2)sc1C(=O)N(C)CC(N)=O | 2.802 |
| Cc1ccc(CNc2ccc(N3CCC(CO)CC3)cn2)o1 | -69.41 |
| CN1CCC(N(C)C(=O)c2cnc3c(cnn3C3CCCC3)c2)CC1 | 105.6 |
| COCCN1CCC(CN(Cc2ccncc2)C2CCC2)CC1 | 3.665 |
| CS(=O)(=O)NCc1cn2c(n1)CN(Cc1ccoc1)CC2.O=C(O)C(F)(F)F | 2.843 |
| CSCCc1c(-c2ccccc2)ncn1CC(C)(C)N1CCCC1 | -6.465 |
| CCc1nc2n(n1)CC(NCC(=O)Nc1cc(C)on1)CC2 (configuration not stated) | -10.03 |
| Cc1cc(C)cc(CN2CCN(C(=O)COCC3CCCO3)CC2=O)c1 (configuration not stated) | -14.3 |
| COc1ccc(-n2ccc(C(=O)NCCN3CCCCCC3)n2)cc1 | 92.28 |
| O=C1CC2(CCN(C(=O)c3cccc(Cl)c3)CC2)CN1 | -6.217 |
| N#Cc1cccc(S(=O)(=O)N(CC2CCC2)c2cn[nH]c2)c1 | -4.525 |
| COc1cc(NCC(c2ccccn2)N(C)C)ncn1 (configuration not stated) | 0.2576 |

| Structure (SMILES) | Percent Effect [%] |
| --- | --- |
| Cc1noc(C)c1CN1CC2(CCN(C(=O)c3cccn3C)C2)CC1=O (configuration not stated) | -4.057 |
| Cc1ccc(NCCNC(=O)c2cc(CC(C)C)n[nH]2)nn1 | 121 |
| CCCn1cc(CN2CCC(c3[nH]ncc3S(C)(=O)=O)C2)cn1 (configuration not stated) | 113 |
| CC(C)CNC(=O)c1ccc(NC(=O)NC2CC2)cc1Cl | -3.361 |
| O=C(CCc1ccc(Cl)cc1)N1CCC(O)(C(F)(F)F)C1 (configuration not stated) | 8.106 |
| COc1cccc(C(=O)N2CCOCC2CN(C)C)c1OC.O=CO (configuration not stated) | 3.966 |
| CCN(CC)S(=O)(=O)c1ccc(NC(=O)C(C)(C)C)cc1 | -6.648 |
| CCc1nnc2n1CCN(Cc1noc(-c3cccc(C)c3)n1)C2 | -12.68 |
| C=C(C)CN(CC)C(=O)c1cc(F)ccc1NS(C)(=O)=O | 23.28 |
| CS(=O)(=O)N1CC[C@@H]2[C@@H](CCC(=O)N2CCC2=CCCCC2)C1 | -15.08 |
| CCOc1c(Br)cc(C2C3=C(COC3=O)Nc3[nH]nc(C)c32)cc1OC (configuration not stated) | -13.27 |
| Cc1cc(C)c2nc(CNC3CCCNC3=O)cc(O)c2c1 (configuration not stated) | -9.599 |
| c1cc(-c2c[nH]c([C@@H]3COCCN3Cc3csnn3)n2)ccn1 | 7.154 |
| CC1(C)[C@H](Cc2cc(CN3CCCCC3)on2)C[C@@H]1NC(=O)C1CC1 | 0.3573 |
| Cc1nc(NC(=O)NC2CC(=O)N(C)C2)nn1C(C)C (configuration not stated) | -15.27 |
| Cc1ccc(NC2CCN(C(=O)COc3ccccc3)CC2)nn1 | 80.33 |
| CSc1nccc(N2CCN(C)C3(CCC(=O)N(CC4CC4)CC3)C2)n1 (configuration not stated) | -14.1 |
| COc1cc(CNC2CCc3nc(C)nn3C2)cc2c1OCO2 (configuration not stated) | 104.6 |
| Cc1nc2c(c(NCCc3nc4c(s3)CCCC4)n1)CCNCC2 | 7.698 |
